Measured values reported in PubChem BioAssay (NCI).
This is part of a sample that, as a whole, favours compounds with a hit. Of some 83,000 tested, about 20% had one in any assay.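 48-hour exposure, single concentration, 96-well plates; percent growth endpoint where 0 means no net growth. Active: below 10.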 Values without a mark were called inactive. Calls of active or inactive are those of the source.

How the values were obtained:
Assay in all cases: NCI-60 one-dose screen, 48 h (100 = growth as untreated, 0 = no growth, -100 = all killed)
Conditions in all cases: 10 µM unless noted
NCI-H23 lung = tested on: NCI-H23 lung
NCI-H226 lung = tested on: NCI-H226 lung
NCI-H322M lung = tested on: NCI-H322M lung
HOP-62 NSCLC = tested on: HOP-62 NSCLC
NCI-H460 lung = tested on: NCI-H460 lung
HOP-92 NSCLC = tested on: HOP-92 NSCLC
NCI-H522 lung = tested on: NCI-H522 lung
A549/ATCC NSCLC = tested on: A549/ATCC NSCLC
786-0 renal = tested on: 786-0 renal
COLO 205 colon = tested on: COLO 205 colon

Row | SMILES | growth (NCI-H23 lung) | growth (NCI-H226 lung) | growth (NCI-H322M lung) | growth (HOP-62 NSCLC) | growth (NCI-H460 lung) | growth (HOP-92 NSCLC) | growth (NCI-H522 lung) | growth (A549/ATCC NSCLC) | growth (786-0 renal) | growth (COLO 205 colon)
1 | O=C1NC(=S)S/C1=C\N1N=C(c2ccc(Cl)cc2)CC1c1ccc(F)cc1 (centres undefined) | 91.3% | 83.9% | 99.1% | 103% | 95.8% | 104% | 76.1% | 84.1% | 94% | 
2 | C=C1c2c(C)nn(-c3ccc(N)cc3)c2N(C)C23CC1C1(C)c4c(C)nn(-c5ccc(N)cc5)c4N(C)C(C)(CC12)C3 (centres undefined) | 93.6% | 71.2% | 92.1% | 88.3% | 57.2% | 90.2% | 62.3% | 50.1% | 81.1% | 
3 | COc1ccc(-c2c(N)n[nH]c2-c2ccccc2O)cc1OC | 93.1% | 99.6% | 102% | 88.9% | 107% | 74% | 85% | 95.2% | 97.2% | 98.1%
4 | O=C1c2ccccc2C2(c3ccc(O)cc3)c3ccccc3Oc3cccc1c32 (centres undefined) | 33.4% | 85.9% | 32.5% | 31.5% | 11.3% | 29.9% | 48.6% | 29% | 40.6% | 
5 | O=C(NCCOCCOCCOCCNC(=O)c1cc2c(o1)C(=O)c1ccccc1C2=O)NC12CC3CC(CC(C3)C1)C2 | -45.7% (active) | -80.4% (active) | -59.5% (active) | -58% (active) | -71% (active) | 43.5% | -27.7% (active) | -47.6% (active) | 3.51% (active) | 
6 | COc1ccc(-c2nc3ccccn3c2/C=C/C(=O)c2cc(OC)c(OC)c(OC)c2)cc1 | 45.1% | 71.7% | 73.2% | 70.8% | 34.4% | 22.7% | 26.7% | 55.8% | 63.1% | 
7 | Cc1cc(-c2noc(C(F)(F)F)n2)ccc1N1CCN(c2cc(C(=O)N(C)C)no2)CC1 | 55.6% | 55.8% | 101% | 68.1% | 75.7% | 63.5% | 57% | 67.3% | 80.4% | 
8 | CS(=O)(=O)c1ccc(-c2nc3cc(Cl)ccc3n2CC(=O)NO)cc1 | 94.7% | 88.7% | 98.6% | 97.1% | 101% | 98% | 86.3% | 94.1% | 99.5% | 
9 | CN(C)CCCCNc1ccc(NCCCCN(C)C)c2c1C(=O)c1c(O)ccc(O)c1C2=O | -68.5% (active) | 102% | 56.1% | 69.4% | -79.1% (active) | 40.6% | -77.9% (active) | -82.9% (active) | -75.1% (active) | 
10 | COc1ccc(C2=NC(=O)NC2c2ccc(OC)cc2)cc1 (centres undefined) | 68.3% | 74% | 132% | 42.3% | 72.9% | 26% | 54% | 82.8% | 38.6% | 58.7%
11 | CCn1c(Sc2nnc(NC(C)=O)s2)nc2c1c(=O)n(C)c(=O)n2C | 82.2% | 93.9% | 96.5% | 99.4% | 103% | 77.6% | 93.5% | 98.7% | 99.6% | 
12 | CCOC(=O)N1CCc2c(sc3c2C(=O)N[C@H](c2ccc(OC)cc2)N3)C1 | 103% | 94.7% | 105% | 68.4% | 104% | 92.6% | 76% | 85.4% | 97.8% | 
13 | COc1cc(C2CC(=O)Nc3n[nH]c(-c4ccccc4)c32)cc(OC)c1OC (centres undefined) | 81.6% | 91.8% | 94.1% | 58% | 67.5% | 77.4% | 30.1% | 46% | 75.3% | 
14 | CN(C)CCC(O)(Cc1ccccc1)c1ccccc1 (centres undefined) | 100% | 115% | 120% | 111% | 112% | 106% | 116% | 106% | 105% | 107%
15 | Nc1c(-c2nc3ccccc3c(=O)[nH]2)nnn1-c1ccc(Cl)cc1 | 78.9% | 102% | 78.3% | 57.2% | 56.2% | 101% | 52.5% | 40.6% | 82.2% | 98.6%
16 | COc1ccc(NC(=O)c2cccc(-c3cc(=O)c4c(O)c(OC)c(OC)cc4o3)c2)cc1 | 91.3% | 91.9% | 99.5% | 72.2% | 92.7% | 23.6% | 79.4% | 81.3% | 43% | 97.6%
17 | Cn1ncc2c(Nc3ccc(Br)cc3)nc(Nc3ccc(Br)cc3)nc21 | 27.5% | 62.1% | 73% | 23.8% | 8.2% (active) | 7.66% (active) | 44.8% | 48.1% | -38.9% (active) | 64%
18 | Cn1cc(-c2ccc3ncc(-c4ccc(CC(=O)Nc5cc(C(C)(C)C)nn5C)cc4)cc3c2)cn1 | 7.05% [30 µM] (active) | 11.5% [30 µM] | 15% [30 µM] | 17.6% [30 µM] | 8.3% [30 µM] (active) | 31.6% [30 µM] | -2.49% [30 µM] (active) | 17.8% [30 µM] | 39.6% [30 µM] | 5.26% [30 µM] (active)
19 | C[C@@H]1CC[C@@H]2[C@@H]1[C@H](OC(=O)/C=C/c1ccccc1)[C@]1(CCCOCCOCCOCCOC(=O)CCCC[C@@H]3SC[C@@H]4NC(=O)N[C@@H]43)C[C@@H](OC(=O)CO)[C@@]2(C)O1 | 102% | 105% | 92.6% | 99.3% | 106% | 108% | 85% | 97.7% | 97.6% | 112%
20 | c1ccc([P+](CCCc2n(Cc3ccc4ccccc4c3)c3ccccc3[n+]2Cc2ccc3ccccc3c2)(c2ccccc2)c2ccccc2)cc1 | 44% | 83.5% | 63.8% | 61.6% | 34.8% | 46.3% | 60.2% | 80.2% | 70.8% | 44.7%
21 | Cc1cccc(-c2cc(O)c(C(=O)N3CCOCC3)s2)c1 | 55.2% | 68% | 63.6% | 38.3% | 17.7% | 73.7% | 0.179% (active) | 37.7% | 51.4% | 94.9%
22 | C=CCO[C@H]1CO[C@H]2[C@@H]1OC[C@@H]2Oc1ccc(Nc2ccnc(Nc3ccc(O[C@H]4CO[C@H]5[C@@H]4OC[C@@H]5OCC=C)c(Cl)c3)n2)cc1Cl | -47.8% (active) | 86.7% | -56.6% (active) | -25.5% (active) | -74% (active) | 83.3% | -29.9% (active) | -60.7% (active) | -88.2% (active) | 29.2%
23 | CCCCC1COc2cccc3c(SCC(=O)N(C)c4cccc(Cl)c4)cc[n+]1c23 (centres undefined) | 99.9% | 103% | 107% | 109% | 113% | 113% | 96.9% | 109% | 107% | 110%
24 | Cc1nc(Nc2ccc(NC(=S)Nc3ccccc3)cc2)nc2nc(Nc3cccc(Cl)c3)[nH]c(=O)c12 | 92.4% | 99.2% | 183% | 91.7% | 114% | 60.4% | 34.4% | 86.1% | 98.7% | 122%
25 | CN(C)c1ccc(-c2cc(-c3ccc(Nc4nc(Nc5ccccc5)nc(Nc5ccc(Cl)cc5)n4)cc3)nc(N)n2)cc1 | 48% | 59% | 66.3% | 33.1% | 41.7% | -3.41% (active) | 55.6% | 43.4% | 10.6% | 58.1%
26 | O=c1[nH]c(=O)n(C2CC(O)C(CO)O2)cc1CO (centres undefined) | 41.6% | 98.2% | 102% | 32.8% | 65.9% | 105% | 101% | 86.5% | -18.5% (active) | 120%
27 | COc1cccc(-c2cnco2)c1OCc1c(C)c(COc2c(OC)cccc2-c2cnco2)c(C)c(COc2c(OC)cccc2-c2cnco2)c1C | 71.5% | 21.8% | 70.7% | 42.1% | 52.2% | -6.35% (active) | 33.9% | 51.8% | 2.94% (active) | 83.4%
